The target of the assay is AMP-activated protein kinase, AMPK (Homo sapiens) (UniProt P54646+O43741+P54619+Q9UGJ0+Q9Y478+Q13131+Q9UGI9). In words: AMP-dependent Kinase enzyme assay. An in vitro enzyme assay that detects ADP turnover that is directly proportional to AMPK activity. This uses naive AMPK that is activated during the assay with MK-8722. In kind it is functional. Conditions: 30 µM. Further details: scale not given: direction of the effect not stated beside the values.

`CN(C(=O)C1CCN(Cc2cnc3ccccn23)CC1)c1ccccc1`: the Percent Effect was -0.957%.
The result for `Cc1cc(C)n(C2CN(Cc3nc4cc(Cl)ccc4n3C)C2)n1` reads 3.42%.
Next, `COCCN(Cc1cnn(C)c1)c1nc2c(s1)c(C)nn2C`: -0.701%.
The result for `CCn1cnnc1CNS(=O)(=O)N1CCCC1c1ccco1` (stereo not given) reads -5.92%; that for `CN(C)c1cc2c(nn1)CCN(C(=O)c1ccc(-n3cccn3)nc1)C2`, 2.65%.
In the case of `Cc1cc(COC(=O)[C@@H]2Cc3ccccc3CN2S(C)(=O)=O)no1`, the Percent Effect turned out to be 27.9%.
Take `O=C(Nc1ccc(Br)cc1F)c1ccc(N2CCOCC2)nn1`: the Percent Effect is -1.73%.
Next, `COCCC(C)NCc1ccccc1-n1ccnc1` (stereo not given): -0.71%.
Consider `COCC(=O)N1CCCC1(C(=O)N(C)C)c1cnccn1` (stereo not given), for which the Percent Effect is 6.8%.
Regarding `CCn1nc(C)c(C(=O)N2C[C@@H](CN(C)C)[C@@H](CO)C2)c1C`, the Percent Effect is -14.6%.
The result for `Cc1ccccc1CCC(=O)N1CCc2ncnc(NCCO)c2CC1` reads 0.622%.
The result for `N#Cc1cccnc1NCCc1cc(F)cc2c1OCOC2` reads 22.2%; that for `Cc1nc2c(c(N3CCCOCC3)n1)CCN(c1nccs1)CC2`, -16.9%.
The result for `CNC(=O)c1cccnc1NCc1ccc(Cn2ccnc2)cc1` reads -1.78%; that for `O=C(NCCCn1ccnc1)C1COCC(=O)N1Cc1ccccc1` (stereo not given), 3.38%.
Turning to `Cc1ccc(F)c(C(=O)Nc2c(C(N)=O)n[nH]c2C)c1`, the Percent Effect worked out at 9.84%.
Consider `O=C(Cn1cc(-c2ccccc2)cn1)N1CCNC1=O`, for which the Percent Effect turned out to be 0.445%.
As for `O=C1NC(C(=O)NCc2cccnc2Oc2ccc(F)c(F)c2)CO1` (stereo not given), the Percent Effect turned out to be 0.367%.
As to `COC(=O)c1ccc(NC(=O)CCc2ccco2)cc1`, the Percent Effect was 20.9%.
Take `Cc1ccc(CNC(=O)NCc2ccco2)s1`: the Percent Effect was 2.27%.
Take `CC(NCc1cnc(N2CCOCC2)nc1)c1ccc(Cl)s1` (stereo not given): the Percent Effect amounted to 10.3%.
For the compound `CS(=O)(=O)NCC1CCCN(Cc2ccccc2F)C1` (stereo not given), the Percent Effect was -6.5%.
Next, `Cc1ccc(CN(C(=O)NC2CCS(=O)(=O)C2)C2CC2)o1` (stereo not given): 1.3%.
For the compound `Cc1n[nH]c(C)c1CCc1n[nH]c(=O)n1Cc1cccs1`, the Percent Effect is -7.17%.
Turning to `COc1cc(N2CCN(Cc3ccc(C)o3)C(CCO)C2)nc(N)n1` (stereo not given), the Percent Effect is 0.197%.
Turning to `Cc1nc(COc2ccc(N(C)S(C)(=O)=O)cc2)sc1C`, the Percent Effect is -7%.
Next, `Cc1nc(N)cc(C2(C)CCCNC2)n1` (stereo not given): 14.2%; `Nc1nc2c(c(NCc3nccs3)n1)CCN(CC1CCCC1)CC2`: 1.23%; `CC(C)Oc1cc(N2CCN(Cc3ccsc3)C(CCO)C2)nc(N)n1` (stereo not given): -13.7%.
Next, `O=C1CN(Cc2cn(CC3CCCN(C4CCSCC4)C3)nn2)CCN1` (stereo not given): -8.48%; `COCCNC(=O)c1cnc(C)nc1C`: 3.33%; `COCCN1CCCC2(CCN(c3cc(C)c(C#N)c(C)n3)C2)C1=O` (stereo not given): -7.22%.
With `Cc1cn[nH]c1C1COCCN1Cc1c[nH]cn1` (stereo not given), the Percent Effect was found to be 8.68%.
For `COC(=O)c1ccoc1CN(C1CC1)C1CCS(=O)(=O)C1` (stereo not given), the Percent Effect is 7.17%.
Next, `Cc1cncc(C2CCN(Cc3ccncc3)CC2)n1`: 7.85%; `Cc1cc(NC(=O)C2CCN(c3ncccc3C#N)CC2)no1`: 4.93%; `O=C1OCCN1Cc1nc(C2(c3ccc(F)cc3)CCOC2)no1` (stereo not given): 8.23%.
For the compound `Cc1ccc(C(=O)NCc2ccnc(C3CCCOC3)n2)s1` (stereo not given), the Percent Effect was 7.88%.
As for `O=C(CC1C=CCC1)N1CCc2ncnc(NCc3ccon3)c2CC1` (stereo not given), the Percent Effect came out at 21.6%.
The result for `Cc1ccc(F)c2c1CCCN2CC(=O)NC1CCS(=O)(=O)C1` (stereo not given) reads 3.51%.
The result for `CC1CN(Cc2cccc(CNC3CCCC3)c2)CCO1` (stereo not given) reads 2.35%; that for `O=C(NCc1nccs1)N1CCOC(c2ccccc2Cl)C1` (stereo not given), 4.45%; that for `Cc1cc(C(=O)NCCN2CCCCCC2)nn1C(C)(C)C`, 4.2%.
Consider `CC(CC(=O)c1ccccc1)NC(=O)c1ccon1` (stereo not given), for which the Percent Effect stood at 8.5%.
Next, `Cc1cc(=O)c2cc(F)ccc2n1CC(=O)O`: 7.06%; `CN(C)C(C(=O)N1CCN(CCn2cccc2)CC1)c1ccc(F)cc1` (stereo not given): -8.31%.
Next, `CN1CCCC(CNC(=O)CN(C)S(=O)(=O)c2cccnc2)C1` (stereo not given): -10.7%; `NC(=O)CC1CCCN(c2cncc(SCc3ccccc3)n2)C1` (stereo not given): 25.3%; `CC(C)N(C)C(=O)C1CCN(Cc2cnc3ccccn23)CC1`: -1.05%.
Next, `CC(C)N(CC(=O)Nc1cccc(C(=O)N(C)C)c1)C1CC1`: 1.38%; `COc1ccc(-c2cc3nc(CCNC(=O)CN(C)C)nn3cn2)cc1`: 15%; `Cc1ccccc1Oc1ncccc1CNC(=O)Cn1cccnc1=O`: -5.58%.
With `COCCNc1ccc(CC2CCCN(c3ncccn3)C2)nn1` (stereo not given), the Percent Effect turned out to be 6.13%.
With `Cc1nccn1-c1ccc(C(=O)NCC(F)(F)F)nn1`, the Percent Effect was -3.73%.
The result for `COCCN1C(=O)[C@H]2CC[C@@H]1CN(S(=O)(=O)c1ccc(OC)cc1)C2` reads 13.1%; that for `Cn1cnnc1C1CCCN(Cc2nc(Cc3ccccc3)no2)C1` (stereo not given), 12.2%; that for `CN(c1ncc(S(N)(=O)=O)s1)C1CCc2ccccc21` (stereo not given), 8.8%.
The result for `CC(C)Cn1ncc(C(=O)NS(=O)(=O)C2CCCC2)c1C1CC1` reads 5.57%; that for `NS(=O)(=O)c1ccc(NCc2ccco2)c2ncccc12`, -2.08%; that for `COc1nccc(N2CC[C@H](CO)[C@@H](O)C2)c1C#N`, -6.05%.

The record behind these values is ChEMBL document CHEMBL3988442, “University of Dundee, Small-Polar-MMV Screening Library” (2021).
